# Inconclusive results are not listed. Entries that show only a call come without a potency. The source made the active and inactive calls. Calls follow the shape of the dose curve; as a rule, active = well fitted cell-killing curve with a large enough effect in the repeat runs; inconclusive = weak or mixed curves, or effect the other way; inactive = no such curve, though single readings can be large or run the other way.
# Experiment: qHTS assay to identify small molecule antagonists of the retinoid-related orphan receptor gamma (ROR-gamma) signaling pathway - cell viability counter screen (AID 1159520); also: nearly all actives have a fitted effect of over 50% in size
# Settings: Tet-on RORgamma CHO cells viability, ATP luminescence, 16 h; series mostly up to 92.4 µM; activity, negative = cytotoxicity: at the top concentration
# Text: U.S. Tox21 Program National Center for Advancing Translational Sciences [NCATS] NIH Chemical Genomics Center [NCGC] U.S. Environmental Protection Agency [EPA] National Institutes of Environmental Health Sciences [NIEHS] National Toxicology Program [NTP] U.S. Food and Drug Administration [FDA] Tox21 Assay Overview: Nuclear steroid hormone receptors are involved in many biological processes including inflammatory responses, cell proliferation, and apoptosis. Environmental factors or compounds disrupting these nuclear receptor pathways and gene expression may promote susceptibility to immunotoxicants and autoimmune diseases. One important group of these expression factors are the retinoid-related orphan receptors. To assess compounds that may interfere with the retinoid-related orphan receptor gamma (ROR-gamma) transcription factor, a cell-based luciferase assay was used. The CHO cell-based assay utilizes a TET-inducible ROR expression factor and ROR response element-LUC reporter gene. Reporter gene activity was induced using Doxycycline Hyclate and measured after 16 hr incubation. Tet-on ROR gamma CHO cells were used to screen against the Tox21 10K compound library for cytotoxicity by measuring the viability of the cells based on the quantitation of the ATP.
# Tox21 Assay Protocol Summary: Tet-on ROR gamma CHO cells were dispensed at 1,000 cells in 4 uL of culture medium per well into white wall/solid bottom 1536-well plates using a Multidrop Combi (Thermo Scientific, Waltham, MA) dispenser. Following incubation at 37 C and 5% CO2 for 4 hr, 23 nL of compounds dissolved in DMSO, positive controls or DMSO only were transferred by a Pintool station (Kalypsys, San Diego, CA) and after 2 hr incubation at 37 C, one ul of 1 uM (final concentration) of Doxycycline Hyclate was added to all the wells by using a Flying Reagent Dispenser (FRD) (Aurora Discovery, San Diego, CA). After 16 hr incubation at 37 C and 5% CO2, 5 uL of CellTiter-Glo reagent (Promega Corporation, Madison, WI) was added to each assay plate using FRD. After 30 min incubation at room temperature, luminescence was quantified on a ViewLux plate reader (Perkin Elmer, Waltham, MA).
Structure (SMILES),Potency,"activity, negative = cytotoxicity"
CCCCCCCCCCCC#N,inactive,–
CCCN(CCC)c1c([N+](=O)[O-])cc(C(F)(F)F)cc1[N+](=O)[O-],inactive,–
CCC[N+](=O)[O-],–,11.4% (inactive)
CCOP(=S)(OCC)Oc1cnc2ccccc2n1,inactive,–
O=S(=O)(c1ccc(Cl)cc1)c1cc(Cl)c(Cl)cc1Cl,–,-13.2% (inactive)
CN(C)N=O,–,8.56% (inactive)
CC(Br)C(=O)O (stereo not given),inactive,–
COP(N)(=O)SC (stereo not given),inactive,–
CCCCOC(=O)c1ccccc1C(=O)OCCCC,inactive,–
Nc1ccc(Br)cc1,inactive,–
CCc1cccc(C)c1N(C(=O)CCl)C(C)COC (stereo not given),inactive,–
CC(NC(C)(C)C)C(=O)c1cccc(Cl)c1 (stereo not given),inactive,–
COCCl,inactive,–
O=S(=O)(c1ccc(O)cc1)c1ccc(O)cc1,inactive,–
CC(C)OC(=O)Nc1cccc(Cl)c1,inactive,–
CCNc1nc(NC(C)(C)C)nc(SC)n1,inactive,–
ClCc1cccnc1,inactive,–
O=[N+]([O-])c1ccc(Oc2ccc(Cl)cc2Cl)cc1,inactive,–
NCC(O)c1ccc(O)cc1 (stereo not given),inactive,–
COC(=O)NC(=S)Nc1ccccc1NC(=S)NC(=O)OC,inactive,–

Structure (SMILES),Potency,"activity, negative = cytotoxicity"
Clc1cccc(Cl)c1Cl,inactive,–
Cc1ccc(N)cc1Cl,inactive,–
Cc1cc(Cl)ccc1O,inactive,–
CC1OC(C)OC(C)O1 (stereo not given),inactive,–
Nc1ccc(Oc2ccc(N)cc2)cc1,inactive,–
Cc1ccc(N)cc1N,inactive,–
[O-][Cl+2]([O-])O,inactive,–
c1ccc(OP(Oc2ccccc2)Oc2ccccc2)cc1,inactive,–
CC(C)(C)OOC(=O)c1ccccc1,inactive,–
CCCCCCCCCl,inactive,–
C#CCN(C)[C@H](C)Cc1ccccc1,inactive,–
Cc1ccc([N+](=O)[O-])cc1C,inactive,–
C=C(C)CCl,inactive,–
Cc1ccccc1O,inactive,–
CCC[CH2][Sn]([Cl])([Cl])[Cl],inactive,–
CCCCCOC(=O)c1ccccc1C(=O)OCCCCC,inactive,–
C#CC(C)(C)NC(=O)c1cc(Cl)cc(Cl)c1,inactive,–
Clc1ccccc1Cl,inactive,–
C1CC2OC2CC1C1CO1 (stereo not given),inactive,–
Oc1ccccc1Cl,inactive,–
